# Sampled rows, rich in hits. Any-hit rate of the full collection: about 4.8%.
# Wee1 stabilizer – inhibitors of human Wee1 degradation. P30291. HeLa Luc-Wee1K328M stability, luciferase luminescence; 100% = proteasome inhibitor MG132 effect. reporter increase, % at 5 µM. actives 1.2% (n = 220,000);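 active = activation above the mean of all tested compounds plus 3 SD, set per screening run, cut at about 8.8% in these data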;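 note: cells exposed to compound for 20 h before luminescence read; 0% = DMSO alone and 100% = MG132 at 30 µM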
# Target sequence (P30291 whole entry K328M): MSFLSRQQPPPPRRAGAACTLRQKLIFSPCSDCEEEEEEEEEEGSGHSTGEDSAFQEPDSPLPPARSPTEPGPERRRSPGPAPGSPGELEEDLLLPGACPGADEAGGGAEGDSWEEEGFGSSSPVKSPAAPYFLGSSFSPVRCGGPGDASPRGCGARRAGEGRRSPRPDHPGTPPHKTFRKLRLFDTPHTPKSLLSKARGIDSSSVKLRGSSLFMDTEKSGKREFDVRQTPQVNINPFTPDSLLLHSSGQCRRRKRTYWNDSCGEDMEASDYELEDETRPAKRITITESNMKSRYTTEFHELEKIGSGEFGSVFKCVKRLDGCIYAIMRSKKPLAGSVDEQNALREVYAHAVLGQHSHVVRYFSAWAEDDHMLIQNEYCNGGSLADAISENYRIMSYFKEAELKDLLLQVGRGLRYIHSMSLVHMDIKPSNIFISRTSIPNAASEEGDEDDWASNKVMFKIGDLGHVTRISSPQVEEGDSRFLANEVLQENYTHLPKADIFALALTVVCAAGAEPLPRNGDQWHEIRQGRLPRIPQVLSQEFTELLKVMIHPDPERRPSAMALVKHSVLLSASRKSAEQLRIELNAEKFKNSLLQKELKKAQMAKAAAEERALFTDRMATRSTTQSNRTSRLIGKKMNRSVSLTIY
# APP 5UTR inh – APP translation inhibition. inhibition, % at 2 µM. actives 0.82% (n = 190,000). SH-SY5Y APP 5'UTR-luciferase reporter, luminescence;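 active = inhibition above a set limit, derived from the sample mean plus 3 SD, cut at about 45% in these data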
# Hsp70 activator – transcriptional activators of Hsp70; HeLa Hsp70 promoter luciferase reporter, luminescence; scaled: vehicle 0, proteasome-inhibitor control 100%; AID 1203; actives 0.04% (n = 200,000); activation, % at 10 µM;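 active = activation above the mean across all tested compounds plus 3 SD, cutoff set per campaign, cut at about 5.5% in these data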;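 note: 100% = MG132 at 30 µM as the positive control and 0% = DMSO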
# STAT1 activator – activators of IFN-gamma induced STAT1 signaling; activation (% of control), % at 5.5 µM; NIH 3T3 STAT1-luciferase reporter, luminescence; 100% = IFN-gamma alone, no compound; actives 2.6% (n = 200,000);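 active = activation above the screen-wide mean activation plus 3 SD, cut at about 130% in these data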;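 note: raw ratio to IFN-gamma control signal so 100% means no change and 0% no light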
# APP 5'UTR act – activates APP 5'UTR luciferase reporter; actives 1% (n = 190,000); SH-SY5Y APP 5'UTR luciferase reporter, luminescence; zero percent = DMSO vehicle wells; activation, % at 2 µM;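 active = activation above a set limit, based on mean plus 3 SD of controls, cut at about 140% in these data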
# NF-kB neuron act – compounds increasing NF-kB expression in human neuronal cells; AID 1239; actives 1.6% (n = 190,000); NF-kB reporter expression; hits give high values; fold change at 12.5 µM; in the data active = fold change above about 3.3
# * hit, by the source's call; · = no result shown.
SMILES,Wee1 stabilizer,APP 5UTR inh,Hsp70 activator,STAT1 activator,APP 5'UTR act,NF-kB neuron act
COCCNC(=S)N/N=C(\C)c1ccccc1OC,0,15,0,90,-15,1.2
CC(C)Cc1cc(C(=O)NCCN2CCOCC2)no1,-3,5,0,107,-5,1.1
CCOc1ccc(CCNC(=O)Cn2cccc2C(=O)c2ccccc2C)cc1OCC,-2,6,-1,100,-6,0.96
Cn1cc(/C=N\NC(=O)c2cccs2)c2ccccc21,1,-30,0,129*,30,1.9
COc1cc(OC)cc(C(=O)N/N=C/c2ccc(OC)c(COc3ccc(F)cc3)c2)c1,3,87*,0,102,-87,1.8
Clc1cnc(N/N=C/c2cccs2)c(Cl)c1,2,-70,0,134*,70,2
C[N+]1(CC(=O)OCCCc2ccccc2)CCCC1,-1,-8,0,98,8,1
O=C(Nc1ccc(N2CCN(C(=O)c3ccc(Cl)cc3)CC2)cc1)c1ccc([N+](=O)[O-])o1,0,96*,0,139*,-96,0.15
Cc1cccc2nc(CSc3ccc(Cl)cc3)cn12,2,-102,0,132*,102,·
O=C(NCCc1ccc([N+](=O)[O-])cc1)c1ccccc1,6,·,·,·,·,·
Cc1ccc2[nH]cc(CCNC(=O)CN3C(=O)c4ccccc4C3=O)c2c1,1,-9,0,98,9,1.3
O=C(Cn1nnc(-c2ccccc2Cl)n1)N/N=C/c1ccc2c(c1)OCO2,12*,-13,0,100,13,1.2
COc1ccc(-c2nn(C)c(=O)[nH]2)cc1,11*,·,·,·,·,·
O=C(CSc1nnc(-c2ccncc2)o1)c1ccc2c(c1)OCCO2,-1,2,0,100,-2,1.2
Cc1ccc2nc(-c3ccc(NC(=O)Cc4cccs4)cc3)[nH]c2c1,10*,-109,0,145*,109,2.2
Cc1ccc(OCCCSc2ncccn2)cc1C,1,-66,0,135*,66,1.9
NNc1nc2ccc(Cl)cc2s1,-1,-10,-1,109,10,1.7
CCOC(=O)N1CCN(C(=O)c2ccc3c(c2)sc2nc(-c4ccccc4)cn23)CC1,5,-82,0,145*,82,0.44
O=c1cc(-c2ccccc2[N+](=O)[O-])oc2ccccc12,0,-24,0,110,24,1
Cc1ccc(-c2cc(C(=O)O)c3cc(Br)ccc3n2)o1,9.0*,0,0,91,0,1.1
CSc1cccc(NC(=O)c2ccccn2)c1,2,-90,0,142*,90,2.6
O=C(N/N=C/c1cc2c(cc1Cl)OCO2)c1ccccn1,2,-23,0,134*,23,·
CC(=O)Oc1c(S(=O)(=O)c2ccccc2)c(C)nn1C(C)(C)C,2,2,-1,97,-2,1.2
CCN(CC)c1ccc2cc(-c3nc4ccccc4n3C)c(=O)oc2c1,-1,87*,0,136*,-87,4.1*
Nc1[nH]n(-c2ccccc2)c(=O)c1N=Nc1ccc2c(c1)OCCO2,1,-167,0,120,167*,1.2
SMILES,Wee1 stabilizer,APP 5UTR inh,Hsp70 activator,STAT1 activator,APP 5'UTR act,NF-kB neuron act
CN(C)/C=N/NC(=O)c1ccc(Cl)cc1,-1,6,0,104,-6,1.2
Clc1ccc(/C=N/Nc2ccccn2)cc1,0,-31,0,135*,31,2.5
O=C(CCn1cnc2ccccc21)N/N=C/C=C/c1ccccc1,-3,·,·,·,·,·
CC(=O)Nc1ccc(C(=O)OCCC(C)C)cc1,2,-6,0,129*,6,1.4
Cc1ccc(Nc2n[nH]c(C)c2[N+](=O)[O-])c(C)c1,-3,-28,0,107,27,5.3*
Nc1[nH]nc2nc(NCc3ccccc3)c3c(c12)CCN(Cc1ccccc1)C3,2,-2,0,111,2,4.3*
CCN(CC)C(=O)CSc1nc(-c2ccccc2)ccc1C#N,3,-19,2,132*,19,1.2
